Assay results taken from PubChem BioAssay (NCATS).
Inconclusive results are not listed. Activity calls are given as the source filed them.

Molecular target: Peroxisome proliferator-activated receptor delta (Homo sapiens) (UniProt Q03181)
Assay: qHTS assay for small molecule antagonists of peroxisome proliferator-activated receptor delta signaling (AID 588535; active means well fitted inhibition curve with a large enough effect in the signal ratio, with a control signal flat, not every such curve was filed as active; the % refers to the signal ratio)
Conditions: HEK293T PPARd-UAS-bla, beta-lactamase FRET ratio, 18 h; series mostly up to 76.7 µM
Outline: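 Reporter: UAS-bla under PPAR-delta response element, HEK293T host. Medium: 2% charcoal/dextran FBS. Dosing: titration, 18 hrs, 37 C. Detection: CCF4, 2 hrs RT, 405 ex/460 and 530 em.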

Chain of Peroxisome proliferator-activated receptor delta (Homo sapiens) (Q03181 whole entry, looked up): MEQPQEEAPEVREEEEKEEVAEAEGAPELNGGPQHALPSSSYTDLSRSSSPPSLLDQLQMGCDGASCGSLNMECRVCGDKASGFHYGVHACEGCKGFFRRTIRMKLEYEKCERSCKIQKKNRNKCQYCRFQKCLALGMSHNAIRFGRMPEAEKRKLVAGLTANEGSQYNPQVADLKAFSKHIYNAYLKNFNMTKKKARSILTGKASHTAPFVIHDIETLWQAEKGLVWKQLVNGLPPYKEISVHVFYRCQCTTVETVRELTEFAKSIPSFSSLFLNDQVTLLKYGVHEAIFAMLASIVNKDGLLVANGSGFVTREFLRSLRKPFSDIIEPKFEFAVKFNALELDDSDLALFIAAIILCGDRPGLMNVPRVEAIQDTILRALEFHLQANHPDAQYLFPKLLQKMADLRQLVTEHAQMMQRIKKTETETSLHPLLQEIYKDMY

| Structure (SMILES) | outcome |
| --- | --- |
| CCCCCCc1ccc(-c2ccc(C#N)cc2)cc1 | inactive |
| Oc1c(Cl)cc(Cl)c(Cl)c1Cl | inactive |
| CC(C)OCC1CO1 (stereo not drawn) | inactive |
| C/C(Cl)=C/CCl | inactive |
| CCCCNCC | inactive |
| O=[N+]([O-])c1cccc(I)c1 | inactive |
| Nc1ccc2c(c1)C(=O)c1ccccc1C2=O | inactive |
| c1ccc2c(c1)ccc1ccccc12 | inactive |
| COc1ccc([N+](=O)[O-])cc1N | inactive |
| OCC(CO)(CBr)CBr | inactive |
| CC(=O)OC1CC(C)OC(C)O1 (stereo not drawn) | inactive |
| O=C(OCc1ccccc1)c1ccccc1O | inactive |
| C/C=C/C=C/C=O | inactive |
| c1c[nH]cn1 | inactive |
| c1ccc(SCCSc2ccccc2)cc1 | inactive |
| O=C(O)/C=C/c1ccc(/C=C/C(=O)O)cc1 | inactive |
| CC(=O)Nc1cccc(C)c1 | inactive |
| CCC(Cl)CC(Cl)C(Cl)C(Cl)C(Cl)C(C)Cl (stereo not drawn) | inactive |
| COc1ccc(C)cc1N | inactive |
| CCOC(=O)C1OC1c1ccccc1 (stereo not drawn) | inactive |

Molecular target: Peroxisome proliferator-activated receptor gamma (Homo sapiens) (UniProt P37231)
Sequence (P37231 whole entry, looked up): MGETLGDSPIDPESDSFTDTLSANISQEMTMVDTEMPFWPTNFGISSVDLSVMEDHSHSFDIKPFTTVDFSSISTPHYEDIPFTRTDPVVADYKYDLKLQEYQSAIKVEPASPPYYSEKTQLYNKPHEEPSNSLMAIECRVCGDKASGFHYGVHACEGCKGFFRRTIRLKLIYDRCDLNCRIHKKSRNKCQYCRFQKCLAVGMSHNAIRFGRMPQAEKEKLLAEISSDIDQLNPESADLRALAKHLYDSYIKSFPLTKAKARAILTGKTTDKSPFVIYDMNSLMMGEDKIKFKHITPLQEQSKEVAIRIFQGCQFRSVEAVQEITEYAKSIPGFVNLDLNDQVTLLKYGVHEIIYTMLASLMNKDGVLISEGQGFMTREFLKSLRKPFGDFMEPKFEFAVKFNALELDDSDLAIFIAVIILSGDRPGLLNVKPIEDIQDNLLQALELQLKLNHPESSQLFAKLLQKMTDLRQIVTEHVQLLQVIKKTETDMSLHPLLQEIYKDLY
Assay: qHTS assay for small molecule agonists of peroxisome proliferator-activated receptor gamma signaling (AID 588536; active means well fitted curve in the direction sought with a large enough effect in the signal ratio, with a control signal flat, not every such curve was filed as active; the % refers to the signal ratio)
Conditions: HEK293 PPARg-UAS-bla, beta-lactamase ratio, 16 h, percent of rosiglitazone response, DMSO as zero; series mostly up to 76.7 µM
Outline: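 Test agents, titrated, stimulated HEK293 UAS-bla cells overnight (16 h, 37 C). Substrate CCF4 was then added for two hours at room temperature before fluorescence reading.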

| Structure (SMILES) | outcome |
| --- | --- |
| Nc1cnn([C@@H]2O[C@H](CO)[C@@H](O)[C@H]2O)c(=O)n1 | inactive |
| Oc1c(Cl)cc(Cl)c(Cl)c1Cl | inactive |
| CC(C)OCC1CO1 (stereo not drawn) | inactive |
| C/C(Cl)=C/CCl | inactive |
| CCCCNCC | inactive |
| O=c1[nH]ncc2ccccc12 | inactive |
| c1ccc(COCc2ccccc2)cc1 | inactive |
| O=[N+]([O-])c1cccc(I)c1 | inactive |
| Nc1ccc2c(c1)C(=O)c1ccccc1C2=O | inactive |
| c1ccc2c(c1)ccc1ccccc12 | inactive |
| Nc1ccc(N=Nc2ccccc2)c(N)c1 | inactive |
| Cc1ccc(C(=O)O)cc1[N+](=O)[O-] | inactive |
| COc1ccc([N+](=O)[O-])cc1N | inactive |
| OCC(CO)(CBr)CBr | inactive |
| Nc1cc(C(=O)O)c(O)c(S(=O)(=O)O)c1 | inactive |
| c1ccncc1 | inactive |
| CC(=O)OC1CC(C)OC(C)O1 (stereo not drawn) | inactive |
| c1c[nH]cn1 | inactive |
| c1ccc(SCCSc2ccccc2)cc1 | inactive |
| O=C(O)/C=C/c1ccc(/C=C/C(=O)O)cc1 | inactive |
| CCCCOC(=O)COc1ccc(Cl)cc1Cl | inactive |
| CC(=O)OC(C(=O)c1ccccc1)c1ccccc1 (stereo not drawn) | inactive |
| CC(=O)Nc1cccc(C)c1 | inactive |
| COc1ccc(C)cc1N | inactive |
| O=[N+]([O-])c1ccccc1Nc1ccccc1 | inactive |
| C=CC1CO1 (stereo not drawn) | inactive |
| CCOC(=O)C1OC1c1ccccc1 (stereo not drawn) | inactive |
| COc1ccc(C(=O)Nc2ccccc2)cc1[N+](=O)[O-] | inactive |
